For 2 molecules, activity change results are on record in PubChem BioAssay AID493029 (Johns Hopkins Ion Channel Center, 2011).

In all, about 1,000 compounds went through this assay and about 140 (14%) were called active. No rule for the calls is given here. Shown is part of a subset that was picked to be rich in actives.

The test can be described thus: thallium flux change in parental CHO cells, counter-screen for KCNQ2 inhibitor project (AID 493029).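 As to activity change: 0% = vehicle negative controls with stimulus buffer.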 Conditions: at 10 µM; stronger effect = lower value. Background: The purpose of a counterscreen is to sort out artefacts and off-target activity.
`CN(C)CC1Oc2ccccc2OC1(O)c1ccccc1` (configuration not stated): the activity change was -23% (active).
The value for `O=C(NC(c1ccc(Cl)cc1)P(=O)(Oc1ccccc1)Oc1ccccc1)OCc1ccccc1` (configuration not stated) was “inactive”.
